ELG1 genotoxic: induces genotoxicity in HEK293T cells with luciferase-tagged ELG1. HEK293T ELG1-luciferase reporter, luminescence, 16 h. Potency, µM (doses to about 46 µM), without a hit: at the top dose activity change, positive = activation, most hits filed as activators. 330,000 compounds, 1.3% hits. AID 504466; further: % of control where 0% means no effect; nearly all actives have a fitted effect of over 60% in size
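Genotoxicity was scored as increased ELG1-luciferase reporter signal, measured by ONE-Glo luminescence (30 min, room temperature). Compound or vehicle exposure of the HEK293T reporter cells lasted 16 hr at 37°C.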
SMN2 splice enh: SMN2 splice variant enhancement. Potency, µM (series often up to 46.1 µM), for the others: top-dose activity change, positive = activation, hits mostly activators. 210,000 compounds, 2.8% hits. HEK293 SMN2-luciferase splicing reporter, luminescence, 30-36 h; further: % of control where 0% means no effect; nearly all actives have a fitted effect of over 55% in size
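qHTS luciferase splicing reporter: luminescence rises when SMN2 exon 7 is included in transfected HEK293 cells. Compound exposure lasted 30-36 h at 37C, with 4.5 mM final sodium butyrate as control, followed by a ONE-Glo read.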
FLuc modulator: firefly luciferase modulation, counter-screen for miR-21 project; P08659; purified FLuc, Km substrates, luminescence inhibition; Potency, µM (series often up to 57.5 µM), for inactives: top-dose activity change, negative = inhibition, actives largely listed as inhibitors; 360,000 compounds, 6.9% hits; AID 588342;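 further: plate controls were vehicle for no effect and reference inhibitor for full effect; nearly all actives have a fitted effect of over 55% in size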
Target sequence (P08659 whole entry, looked up): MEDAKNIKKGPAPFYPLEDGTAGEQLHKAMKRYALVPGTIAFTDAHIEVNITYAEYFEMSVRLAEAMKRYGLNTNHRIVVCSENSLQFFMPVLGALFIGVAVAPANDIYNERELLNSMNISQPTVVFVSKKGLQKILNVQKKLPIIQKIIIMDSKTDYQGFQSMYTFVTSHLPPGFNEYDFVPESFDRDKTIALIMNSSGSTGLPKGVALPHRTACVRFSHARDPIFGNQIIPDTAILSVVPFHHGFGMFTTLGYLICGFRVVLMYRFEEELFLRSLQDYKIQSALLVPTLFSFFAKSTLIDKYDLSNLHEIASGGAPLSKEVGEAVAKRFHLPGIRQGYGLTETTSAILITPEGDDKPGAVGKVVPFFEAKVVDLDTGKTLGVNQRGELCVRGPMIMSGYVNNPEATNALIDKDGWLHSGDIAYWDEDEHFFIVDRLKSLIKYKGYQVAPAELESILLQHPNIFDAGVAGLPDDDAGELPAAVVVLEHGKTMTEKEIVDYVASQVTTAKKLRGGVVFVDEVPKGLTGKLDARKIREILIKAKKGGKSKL
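Purified P. pyralis luciferase (10nM final) with 10uM D-luciferin and 10uM ATP (Km levels) in 50mM Tris acetate pH 7.5, 10mM Mg acetate, 0.01% Tween-20, 0.05% BSA; qHTS 6-point titration, ~60 µM downward; luminescence read.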
NPC1 prom act: activates the NPC1 promoter; Potency, µM (doses to about 9.22 µM), for inactives: top-dose activation, actives largely listed as activators; Huh7 NPC1 promoter luciferase reporter, 24 h; 320,000 compounds, 2.4% hits; further: % of control where 0% means no effect; nearly all actives have a fitted effect of over 60% in size
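Stably transfected Huh7 (NPC1 promoter→luciferase), 1500 cells/well in Opti-MEM + 10% FBS, 2 h settle, then compound 24 h at 37 °C. Luminescence after 10 min with Amplite reagent.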
p53 reactivator: mutant p53 re-activation in reporter cells; H1299 p53-A138V BP100-luciferase reporter, luminescence, 24 h; Potency, µM (doses to about 92.2 µM), inactives show top-dose activity change, positive = activation, most hits filed as activators; 320,000 compounds, 0.063% hits; further: % of control where 0% means no effect; nearly all actives have a fitted effect of over 45% in size
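H1299 (p53-null), stable ts p53-A138V + BP100-Luc; 1000 cells/well, Opti-MEM/10% FBS; cpd 4 pt, 1:5; 24 h, 37 deg C, 5% CO2; detection reagent 10 min RT; luminescence.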
Rab9 prom act: Rab9 promoter activation. Huh7 Rab9 promoter-luciferase reporter, luminescence, 24 h. Potency, µM (titrated, usually from 9.22 µM), for the others: at the highest dose activation, negative = inhibition, hits mostly activators. 320,000 compounds, 2.8% hits. AID 485297; further: % of control where 0% means no effect; nearly all actives have a fitted effect of over 60% in size
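Stable Rab9-luc Huh7, 1500 cells/well, 2 h settle; cmpd in DMSO, 24 h, 37 °C/5% CO2; luciferase reagent 10 min RT; luminescence.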
The depositor's hits bear a star; ? = inconclusive; · = not tested or not shown; [ ] = dose if it differs, or a comment. In the library only some 7.3% were active in any assay of this set; here they are far more common. The call rests on the fitted dose curve; in most records, active means well fitted curve in the direction sought with a large enough effect; inconclusive means small, poorly fitted or top-dose-only effect, or another doubt; inactive means no such curve, though single readings can be large; an effect the other way counts as inactive or inconclusive. Potency means the concentration at half of the fitted maximal effect.

SMILES | ELG1 genotoxic | SMN2 splice enh | FLuc modulator | NPC1 prom act | p53 reactivator | Rab9 prom act
CC1(C)OC(=O)C(=NNc2ccc(Br)cc2)C(=O)O1 | 2.2% | -28.6% | 19µM* | -2.5% | 8.9% | -4.3%
O=C(Nc1ccc2c(c1)OCO2)c1ccc2nc[nH]c2c1 | 16.4µM* | ? | 21.3µM* | ? | 13.2% | 3.55µM*
COc1ccc(C2CC(c3ccncc3)=NN2c2ccc(S(N)(=O)=O)cc2)cc1 (stereo unspecified) | 20.6µM* | · | · | · | 20.4% | ·
CC(C)C/C=C1\CCc2c([nH]c3ccccc23)C1=O | ? | · | ? | 29.3% | 10.6% | 2.82µM*
Cc1ccc(S(=O)(=O)OCCc2ccccc2)cc1 | · | 3.0% | · | · | · | ·
N#Cc1ccc(C(=O)Nc2nnc(-c3ccco3)o2)cc1 | -0.7% | -28.8% | ? | 1.7% | 13.9% | 8.0%
Cc1cccc(C(=O)N2CCc3cc(CNC(=O)COc4ccc(Cl)cc4)ccc32)c1 | · | · | -0.8% | · | · | ·
Nc1nc(SCC(=O)O)[nH]c(=O)c1N | · | -15.8%[9.22 µM] | · | · | · | ·
COc1ccc(C(=O)/C=C/c2ccc(F)cc2)c(OC(=O)c2ccc([N+](=O)[O-])cc2)c1 | ? | 4.2% | 9.53µM* | 11.7% | 0.3% | -1.7%
CCC1CCCCN1C(=O)Cn1c(=O)n(CC2CCC(C(=O)NC)CC2)c(=O)c2sccc21 (stereo unspecified) | · | · | -0.5% | · | · | ·
Cc1ccccc1OCC(=O)Nc1ccc(N2CCN(C)CC2)c(Cl)c1 | ? | · | 12µM* | ? | ? | 28.7%
COc1ccc(C(=O)c2ccc(OC)c(OC)c2)cc1OC | -0.1% | -13.1% | 3.1% | -1.9% | -6.5% | -6.8%
COc1ccc(N=Cc2ccc(-c3ccccc3)o2)cc1 | 11.8% | · | 3.01µM* | -3.0% | 1.1% | -11.5%
CCN(CC)c1ccc(C=Nc2ccccc2C)c(O)c1 | 5.0% | 26.8% | 1.35µM* | ? | 27.7% | ?
CN(C)/C=N/c1ncc(C(=O)c2ccc(Cl)cc2Cl)s1 | 1.0% | -19.6% | -11.0% | 6.2% | -4.2% | 14.5%
Cn1cnnc1SCC(=O)Nc1ccccc1 | 4.7% | 12.8% | -1.7% | -0.4% | 14.9% | 2.2%
Cc1ccc(NC(=O)Cn2c(=O)n(Cc3ccccc3)c(=O)c3c2c2cc(C)ccc2n3C)cc1 | · | · | 0.2% | · | · | ·
CCN1C(=O)S/C(=C\c2ccc(N3CCOCC3)cc2C)C1=O | ? | · | 2.69µM* | 2µM* | ? | 2µM*
Cc1cc(C(=O)N/N=C/c2cccnc2)c2ccccc2n1 | -1.7% | · | -3.0% | -6.4% | 3.2% | 0.0%
Cc1ccc(OCCn2c(=O)sc3ccccc32)cc1 | ? | 12.6µM* | 6.75µM* | 3.55µM* | ? | ?
O=C(C1CCCCC1)N1CC(=O)N2CCc3ccccc3[C@@H]2C1 | · | -2.0%[20.6 µM] | · | · | · | ·
O=c1oc2ccccc2cc1-c1ccc(O)cc1O | 4.6% | 2.1% | ? | -1.3% | 15.2% | -2.4%
CCCCOc1cccc(-c2nnc(N)s2)c1 | ? | ? | ? | 3.4% | ? | 9.3%
O=C(/C=C/c1ccc2c(c1)OCO2)Nc1nncs1 | ? | · | 2.13µM* | 2.24µM* | 13.2% | 2µM*
CN1CCC(=O)N([C@H](CSc2ccccc2)c2ccccc2)CC1 | 8.9% | · | -10.3% | 7.6% | · | 18.1%
SMILES | ELG1 genotoxic | SMN2 splice enh | FLuc modulator | NPC1 prom act | p53 reactivator | Rab9 prom act
O=C(Nc1ccc(F)cc1F)c1cc2ccccc2oc1=O | 4.61µM* | · | 0.757µM* | 2µM* | 9.0% | 1.78µM*
COc1ccccc1CN1CC(C(=O)NCc2c(F)ccc(C)c2F)CCC1=O (stereo unspecified) | ? | · | 30.1µM* | ? | ? | ?
CCOC(=O)c1cc(-c2ccc(OC(F)F)cc2)nc2c1c(=O)[nH]c(=O)n2C | 6.2% | -0.4% | -0.2% | -3.4% | -9.7% | -4.0%
O=C(CCc1ccccc1)OCC(=O)c1ccc([N+](=O)[O-])cc1 | 1.6% | 2.7% | -1.4% | -4.6% | -1.2% | 1.0%
NS(=O)(=O)c1ccc(N/C=C/C(=O)c2ccc(Br)cc2)cc1 | ? | ? | -13.5% | ? | ? | 2.82µM*
O=C(NCCc1ccccc1)c1ccc2nc(N3CCCCC3)sc2c1 | · | 2.2% | ? | · | · | ·
C=CC[C@H](CC(=O)N(CCO)Cc1ccccc1)C(=O)N[C@@H](COC(=O)[C@@H](CC=C)Cc1ccc(F)cc1)Cc1c[nH]c2ccccc12 | -10.3% | · | · | · | 7.4% | ·
O=C(Nc1nnc(Cc2ccccc2)s1)c1ccco1 | 16.4µM* | ? | 16.9µM* | ? | 14.3% | ?
c1ccc(CSc2nnc(NC3=NCCCCC3)s2)cc1 | ? | 15.1% | 16.9µM* | ? | ? | 3.98µM*
CCOc1ccccc1NC(=O)c1cc2ccccc2oc1=O | 9.0% | · | -17.2% | 3.16µM* | 5.4% | 1.12µM*
O=C(c1cc(-c2ccccn2)nc2ccc(Br)cc12)N1CCN(S(=O)(=O)c2ccccc2)CC1 | -5.6% | 4.7% | -6.0% | 0.0% | 0.9% | -0.3%
O=C(Nc1ccccc1)Nc1cccc(Cl)c1 | ? | 15.3% | 9.53µM* | ? | ? | 3.55µM*
CCOc1ccc(-c2nc(CCl)cs2)cc1 | ? | ? | 3.01µM* | ? | 3.2% | 2.24µM*
COc1ccc(C(=O)Cc2ccc3c(c2)OCO3)c(O)c1 | ? | 5.62µM* | 2.69µM* | 2.82µM* | ? | 3.98µM*
Cn1cccc1-c1nc2ccc(NC(=O)c3cccs3)cc2[nH]1 | ? | 40.7% | ? | 0.2% | -11.5% | 2.5%
CN1CC(=O)N/C1=N\C(=O)Nc1ccc(O)cc1 | 0.3% | · | 4.8% | 0.5% | 2.7% | -5.8%[1.84 µM]
Cc1cc(N/N=C/c2ccccc2O)nc(-c2ccccc2O)n1 | -1.4% | -16.7% | 8.49µM* | -0.6% | 3.6% | -2.9%
CCCCSc1nnc(-c2ccc(C)cc2)n1C | 3.1% | ? | ? | 3.98µM* | 14.1% | 3.55µM*
Cc1cc(/C=C(\C#N)C(=O)O)c(C)n1C1CC1 | 0.2% | -11.6% | ? | -1.0% | 2.3% | 2.2%
COc1ccc(NC(=O)CN(c2ccccc2)S(=O)(=O)N(C)C)cc1OC | -7.5% | 1µM* | 2.2% | 1.9% | 7.9% | -1.3%
COc1cccc(/C=N/n2cnc3ccccc32)c1OC | 2.59µM* | ? | 4.78µM* | 2.51µM* | ? | 2.24µM*
